# Screening results from PubChem BioAssay.
# FBW7 act – activators of human E3 ligase FBW7. Q969H0. AlphaScreen FBW7–phospho-cyclin E peptide binding, activator screen. normalized activity (activation), % at 26.1 µM. 0.13% of 650,000 active. AID 1259310; in the data active = normalized activity above about 1.9%;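 also: purified mutant Fbw7 with reduced substrate affinity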
# GPR151 ag – activators of human GPR151 | Q8TDV0 | PathHunter beta-arrestin GPR151 cells, luminescence | activation, % at 11.2 µM | 1% of 650,000 active | AID 1508602; in the data active = activation above about 4.9%;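 also: 0% = median of compound wells and 100% = cells with positive control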
# Target sequence (Q8TDV0 whole entry, looked up): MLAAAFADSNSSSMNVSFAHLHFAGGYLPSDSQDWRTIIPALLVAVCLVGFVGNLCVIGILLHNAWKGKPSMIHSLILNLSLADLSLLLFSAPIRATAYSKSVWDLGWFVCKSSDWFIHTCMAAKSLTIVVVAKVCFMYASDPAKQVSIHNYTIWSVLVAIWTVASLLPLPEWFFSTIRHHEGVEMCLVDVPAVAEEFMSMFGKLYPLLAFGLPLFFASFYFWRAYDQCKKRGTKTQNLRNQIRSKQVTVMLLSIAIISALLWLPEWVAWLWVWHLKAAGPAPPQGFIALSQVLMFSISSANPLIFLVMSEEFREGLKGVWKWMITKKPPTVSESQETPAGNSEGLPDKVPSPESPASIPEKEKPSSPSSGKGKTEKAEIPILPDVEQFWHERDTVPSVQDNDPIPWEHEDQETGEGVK
# TEAD-YAP block – TEAD-YAP interaction inhibition. HEK-TIYL cells, TEAD-Gal4/YAP UAS-luciferase luminescence. 1.4% of 640,000 active. inhibition, % at 9.12 µM; in the data active = inhibition above about 32%;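 also: 0% = median of test compound wells and 100% = reference inhibitor wells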
# MITF inh – human MITF inhibition, primary screen | inhibition, % at 2.6 µM | AlphaScreen MITF homodimerization, bead proximity signal | O75030 | AID 1259374 | 0.91% of 650,000 active; in the data active = inhibition above about 50%;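 also: 0% = vehicle wells with protein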
# MITF confirm – human MITF inhibition, confirmation; shares compounds with MITF inh; AlphaScreen MITF homodimerization, biotin/His-MITF beads; inhibition, % at 2.6 µM; 16% of 4,700 active; AID 1259372;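 active = inhibition above a cutoff derived from the DMSO control wells, cut at about 28% in these data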;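 also: 0% = MITF dimer wells with DMSO only; inhibitors lower the bead chemiluminescence by keeping MITF from dimerizing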
# AlphaScreen DR – AlphaScreen optical interference, dose response counter-screen | 6% of 480 active | AID 1259373 | IC50, µM | shares compounds with MITF inh | AlphaScreen optical interference counterscreen, cell-free; call rule not given here
# AS interf ctr – optically interferes with AlphaScreen signal. shares compounds with MITF inh. LysRS AlphaScreen counterscreen, signal interference, triplicate. inhibition, % at 2.6 µM. 7.6% of 4,700 active;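 active = inhibition above a cutoff derived from the DMSO control wells, cut at about 30% in these data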
# * marks the source's active call; other numbers are inactive results; . = no result given. In the library only some 3.5% were active in any assay of this set; here they are far more common.
SMILES,FBW7 act,GPR151 ag,TEAD-YAP block,MITF inh,MITF confirm,AS interf ctr,others
Cc1ccc(OC(=O)Cn2c3ccccc3c(=O)c3ccccc32)cc1,0,2,5,-6,.,.,
NC(=O)c1ccc(N=Cc2cc3c(cc2[N+](=O)[O-])OCO3)cc1,0,-1,-6,58*,76*,9,AlphaScreen DR=>6.5
OC1(c2ccccn2)COc2cc(Br)ccc2O1 (stereo unspecified),0,2,-8,-3,.,.,
COCCOC(=O)C1=C(C)Nc2ccc(C)cc2S1,0,0,4,17,.,.,
CCOc1cc(/C=N\NC(=O)c2ccc(N)cc2)ccc1OCc1ccccc1,0,2,-1,7,.,.,
CN1CCCN(Cc2coc3c(Cl)cc(Cl)cc3c2=O)CC1,0,0,-9,55*,-11,-3,
CC(NC(=O)CCS(=O)(=O)Cc1ccc(Cl)cc1)c1ccccc1 (stereo unspecified),0,4,6,3,.,.,
CCC(C)c1ccccc1OCCCN1CCN(C)CC1 (stereo unspecified),0,0,3,60*,-4,3,
O=C(c1cccnc1)N1CCN(Cc2ccc(F)cc2)CC1,0,1,3,79*,7,4,
COc1cccc(CN2CCN(Cc3ccc4ccccc4c3)CC2)c1OC,0,-1,-8,76*,-3,16,
CCc1c(C)n2c(C)c(CC)c(=O)n2c1=O,0,0,6,-8,.,.,
Cc1cc(=O)[nH]c(N/N=C/c2cccc(Cl)c2Cl)n1,1,-1,1,79*,-3,7,
CN(C)N1C(N)=C(C#N)C(c2ccccc2Cl)C2=C1CCCC2=O (stereo unspecified),0,-2,5,11,.,.,
CCOc1ccc2nc(SCC(=O)Nc3ccc(-c4nc5cc(C)ccc5s4)cc3)sc2c1,0,-1,-48,-57,.,.,
COCCCNS(=O)(=O)c1ccc(OC)c(I)c1,0,-1,-2,4,.,.,
O=C(c1cccnc1)N1CCN(c2nc(-c3ccccc3)cs2)CC1,0,0,-11,-1,.,.,
COCc1cc(=O)[nH]c(Nc2nc3ccccc3o2)n1,-1,-1,0,65*,75*,101*,
Cc1ccc(OCCCN2CCCCC2)c([N+](=O)[O-])c1,0,-1,-28,87*,-5,10,
Fc1cnc(Nc2ccc(Cn3cccn3)cc2)nc1-c1cc(N2CCOCC2)cc(C(F)(F)F)c1,0,2,0,7,.,.,
O=C(CCCc1ccccc1)Nc1ccccc1,0,0,-60,12,.,.,
COc1ccc(CN2CCN(Cc3ccc(OC)c(OC)c3)CC2)cc1OC,1,0,7,9,.,.,
Nc1cc(Br)cnc1N,0,0,-18,78*,80*,9,AlphaScreen DR=>8.6
O=C(CN1CCN(c2ccccc2F)CC1)Nc1cc(C(F)(F)F)ccc1Cl,0,0,-1,4,.,.,
Cc1cc(NCCc2ccccc2)nc(-c2ccccc2O)n1,0,0,-21,82*,-22,0,
N#Cc1ccccc1NC(=O)c1ccc(S(=O)(=O)N2CCOCC2)cc1,0,0,-11,55*,-12,-6,
SMILES,FBW7 act,GPR151 ag,TEAD-YAP block,MITF inh,MITF confirm,AS interf ctr,others
COC(=O)c1ccc(C(=S)NCC2(N3CCOCC3)CCCCC2)cc1,0,-1,-2,-4,.,.,
CC1=C(C(=O)Nc2ccc(C)cc2C)C(c2cccc(Cl)c2)NC(=S)N1 (stereo unspecified),0,1,-2,73*,4,21,
CN(CC(=O)NC1CCCC1)S(=O)(=O)c1ccccc1,0,0,8,0,.,.,
CCN(CC)C(=O)CN1CCCC(c2ncncc2S(C)(=O)=O)C1 (stereo unspecified),0,0,-3,64*,9,11,
O=C(Cn1cnc2ccccc2c1=O)N1CCN(c2ccc(-c3ccccn3)nn2)CC1,-1,3,6,116*,112*,101*,
O=C(NC(=O)N1CCCCC1)c1ccc(Cl)cc1,0,-1,9,1,.,.,
O=C(CNCCc1ccc(Cl)cc1)NCc1ccc2c(c1)OCO2,1,-1,11,60*,6,21,
N#Cc1c(-c2ccc(Cl)cc2)cc(-c2ccccc2)nc1N,0,0,2,10,.,.,
Cn1c(=O)n(Cc2ccc(C#N)cc2)c(=O)c2c1ncn2Cc1ccccc1,0,0,-7,-5,.,.,
O=c1oc2c(Br)c(O)c(Br)cc2s1,0,-1,10,42,.,.,
O=C(CNCCN1CCCCC1)Nc1ccccc1N1CCCCC1,0,1,6,85*,6,13,
Cc1ccc(CN2CCN(CC3CC=CCC3)CC2)cc1 (stereo unspecified),0,0,3,22,.,.,
O=C(/C=C/c1ccco1)Nc1nnc(-c2ccco2)s1,0,0,30,52*,57*,8,AlphaScreen DR=>6.5
COC(=O)C1=CN(Cc2ccc(OC)c(OC)c2)C=C(C(=O)OC)C1c1ccc(F)cc1,0,0,-21,-4,.,.,
O=C(c1ccc([N+](=O)[O-])cc1)N1CCN(Cc2ccccc2Br)CC1,0,0,1,58*,-12,-3,
O=C(O)c1ccc(NC(=O)C2CC(=O)N(Cc3ccc(Cl)cc3)C(=Nc3ccccc3)S2)cc1 (stereo unspecified),0,1,4,6,.,.,
O=C(N1CCN(Cc2ccccc2)CC1)C12CC3CC(CC(O)(C3)C1)C2,0,1,-3,53*,13,10,
CCCCNCCOCCOc1cc(C)ccc1Cl,0,-1,0,54*,11,8,
COc1ccc(CNC(=O)CNCC2(N3CCOCC3)CCCCC2)cc1,0,0,2,55*,-6,-3,
O=C1CN(C(=O)COC(=O)c2c3c(nc4ccccc24)CCC3)c2ccccc2N1,0,2,-1,72*,19,15,
COCCCNc1nc(CN2CCN(Cc3cccc(F)c3)CC2)nc2ccc(C)cc12,0,1,2,-9,.,.,
COc1ccc(N2C(=O)C3CCCCC3C2=O)cc1NC(=O)c1ccc(Cl)cc1Cl (stereo unspecified),0,0,8,76*,8,20,
COc1cc(CNc2nccn3c(-c4ccsc4)cnc23)cc(OC)c1OC,0,1,-4,13,.,.,
